# Measurements: PubChem BioAssay (Tox21)
# Inconclusive results are not listed. Calls of active or inactive are those of the source. Calls follow the shape of the dose curve; as a rule, active = well fitted activation curve with a large enough effect in the signal ratio in the repeat runs (not every such curve was filed as active); inconclusive = weak or mixed curves, or effect the other way; inactive = flat fitted curve, though single readings scatter; the % refers to the signal ratio.
# Assay: qHTS assay to identify small molecule agonists of the endoplasmic reticulum stress response signaling pathway (AID 1159516)
# Conditions: ESRE-bla HeLa, ER stress beta-lactamase reporter, 5 h; series mostly up to 61 µM
# Source text: National Center for Advancing Translational Sciences [NCATS]
# NIH Chemical Genomics Center [NCGC]
# U.S. Environmental Protection Agency [EPA]
# National Institutes of Environmental Health Sciences [NIEHS]
# National Toxicology Program [NTP]
# U.S. Food and Drug Administration [FDA]
# Endoplasmic Reticulum (ER) plays an important role in cellular signaling, protein folding/maturation, stress response, lipid biosynthesis, calcium storage and release etc. Under stress conditions, proteins in ER misfold or unfold, and leading to the expression of ER stress responsive genes. ER stress has been associated with a variety of pathophysiological conditions such as cancer, inflammation, neurodegenerative diseases, diabetes, ischemic heart disease etc. To identify the compounds that induce ER stress response, an ER stress reporter cell line, CellSensor ESRE-bla HeLa (Life Technologies, Carlsbad, CA) containing a beta-lactamase reporter gene under control of the Endoplasmic reticulum Stress Response Element (ESRE) was used to screen Tox21 10K compound library.
# Tox21 Assay Protocol Summary:
# ESRE-bla HeLa cells were dispensed at 1,500 cells/6 uL of assay medium per well into black wall/clear-bottom 1536-well plates using a Multidrop Combi (ThermoFisher Scientific, Waltham, MA) dispenser. After the assay plates were incubated at 37 C and 5% CO2 for an overnight, 23 nL of compounds dissolved in DMSO, positive controls or DMSO only was transferred to the assay plate by a Pintool station (Kalypsys, San Diego, CA). The assay plates were incubated at 37 C and 5% CO2 for 5 hr. One uL of LiveBLAzer B/G FRET substrate (Life Technologies) was added using a Flying Reagent Dispenser (Aurora Discovery, San Diego, CA) and the plates were incubated at room temperature for 2 hr. Fluorescence intensity (405 nm excitation, 460 nm and 530 nm emissions) was measured using an Envision plate reader (PerkinElmer, Shelton, CT).
row,SMILES,outcome
1,CCOP(=O)(OCC)O/C(=C/Cl)c1ccc(Cl)cc1Cl,inactive
2,CCCC(Cn1cncn1)c1ccc(Cl)cc1Cl (stereo not given),inactive
3,O=C(OC1CCCCC1)c1ccccc1C(=O)OC1CCCCC1,inactive
4,O=C(NC(=O)c1c(F)cccc1F)Nc1ccc(OC(F)(F)C(F)OC(F)(F)F)c(Cl)c1 (stereo not given),inactive
5,NNC(=O)c1cccnc1,inactive
6,Clc1ccc(C2(Cn3cncn3)CC(Br)CO2)c(Cl)c1 (stereo not given),inactive
7,Cc1cc(=O)[nH]o1,inactive
8,C=CC(C)=O,inactive
9,CC1CC(CC2CCC(N)C(C)C2)CCC1N (stereo not given),inactive
10,CC(C)(CCl)C(=O)Cl,inactive
11,N#C/C(N)=C(/N)C#N,inactive
12,CCCCNP(N)(N)=S,inactive
13,COCC(C)N(C(=O)CCl)c1c(C)csc1C (stereo not given),inactive
14,N#Cc1cc(I)c(O)c(I)c1,inactive
15,Cl/C=C\C[N+]12CN3CN(CN(C3)C1)C2,inactive
16,COc1c(C(C)(C)C)cc([N+](=O)[O-])c(C)c1[N+](=O)[O-],inactive
17,C=CC(=O)OCC(C)O (stereo not given),inactive
18,CC(=O)NC1CCSC1=O (stereo not given),inactive
19,O=C(O)C(F)(F)C(F)(F)C(F)(F)C(F)(F)C(F)(F)C(F)(F)C(F)(F)C(F)(F)C(F)(F)F,inactive
20,O=C(N[C@H](c1ccccc1)[C@@H]1CN2CCC1CC2)c1c(Cl)ccc(C(F)(F)F)c1Cl,inactive

row,SMILES,outcome
1,CCCN(CCCl)c1c([N+](=O)[O-])cc(C(F)(F)F)cc1[N+](=O)[O-],inactive
2,Clc1ccc(C(OCCN2CCCCC2)c2ccccc2)cc1 (stereo not given),inactive
3,C=CCCl,inactive
4,O=C(Nc1ccccc1)Nc1cnns1,inactive
5,CCCC(=O)Cl,inactive
6,CCCCC(CC)COP(=O)(Oc1ccccc1)Oc1ccccc1 (stereo not given),inactive
7,COCCOCCO,inactive
8,CC1(C)CCC(Cc2ccc(Cl)cc2)C1(O)Cn1cncn1 (stereo not given),inactive
9,CCN(C)N=O,inactive
10,CN(C)c1ccc(N(C)C)cc1,inactive
11,CC1C(=O)C[C@]2(C(C)C)C[C@H]12 (stereo not given in full),inactive
12,CC(=O)c1cc2c(cc1C)C(C)(C)C(C)CC2(C)C (stereo not given),inactive
13,CC(=O)[C@H]1CC[C@H]2[C@@H]3CC[C@H]4C[C@](C)(O)CC[C@]4(C)[C@H]3CC[C@]12C,inactive
14,O=C1C(Cl)C(CCl)CN1c1cccc(C(F)(F)F)c1 (stereo not given),inactive
15,CN(N=O)c1ccc([N+](=O)[O-])cc1,inactive
16,O=C(Nc1ccccc1)Nc1ccnc(Cl)c1,inactive
17,O=C(O)CC(Cl)C(=O)O (stereo not given),inactive
18,COP(=S)(OC)Oc1cc(Cl)c(I)cc1Cl,inactive
19,Sc1ccccc1Cl,inactive
20,CCOC(=O)CBr,inactive
